The values that follow come from PubChem BioAssay AID624288 (National Center for Advancing Translational Sciences (NCATS), 2012).

In all, about 340,000 compounds went through this assay and about 1,400 (0.41%) were called active. About 4% were inconclusive and are not listed. The list comes from a sample in which actives are over-represented; it also holds similar structures and randomly drawn compounds. Values without a mark were called inactive. Calls follow the shape of the full dose curve; cell line not stated here.
% is scaled to controls: 0 for no effect and ±100 for the full control effect; potency is read from the fitted curve at half-maximal effect.

The nature of the experiment: qHTS for Antagonists of gsp, the Etiologic Mutation Responsible for Fibrous Dysplasia/McCune-Albright Syndrome: qHTS. Also: nearly all actives have a fitted effect of over 65% in size. To be noted: gsp-mutant cells, cAMP HTRF, 30 min; series mostly up to 76.9 µM; activity change, negative = inhibition: at the top concentration. The text has this:
McCune-Albright syndrome (MAS) is a rare disease caused by somatic mutations in Gsgsp), a widely expressed protein central in signal transduction from G-coupled protein receptors (GPCRs). The disease symptoms are diverse, owing to the fact that the patients are mosaics with varying degrees of tissue involvement. Greater than 90% of the mutations in Gs in MAS occur at the R201 position and are equally divided between R201H and R201C. The R201 residue is central in the intrinsic GTPase activity of Gs and the H and C mutations lead to loss of, or impairment of, the GTPase activity. The intrinsic GTPase activity is necessary to terminate the interaction between Gs and adenylate cyclase, and to terminate the cAMP-mediated signaling of the given GPCR pathway. Thus, these activating mutations lead to ligand-independent activation of GPCR pathways. The tissue phenotype is determined by the role of Gs in the function of a given cell, and excess Gs/cAMP signaling in that cell. For example, pituitary somatotrophs overproduce growth hormone in a growth hormone releasing hormone-independent fashion, and gigantism/acromegaly ensues. Skeletal stem cells in the bone marrow behave as if they are under constant parathyroid hormone stimulation and fail to differentiate into osteoblasts and osteocytes, and proliferate as immature osteogenic cells and lead to the marrow fibrosis of fibrous dysplasia of bone. The goal of this project is to identify molecules with inhibitory activity at gsp mutations that will not only allow for in-depth study of the underlying molecular and cellular pathophysiology, but also serve as compounds from which drugs to treat FD/MAS can be developed NIH Chemical Genomics Center [NCGC] NIH Molecular Libraries Probe Centers Network [MLPCN] MLPCN Grant: IRP-FT-DE-2011-01 Assay Submitter (PI): Michael Collins, NIDCR
1.#Seed 2000 cells/well in 6 ul DMEM 10% FBS, 1% Pen/Strep, 0.5 mg/ml G418 2.#Incubate 16-24 hr at 37C, 5% CO2, 95% humidity 3.#Aspirate leaving 1 ul residual volume 4.#Dispense 5 ul/well DPBS + 1 mM CaCl2, 0.5 mM MgCl2, 0.05% BSA, 0.005% Tween 20 5.#Aspirate leaving 2 ul residual volume 6.#Dispense 23 nl/well compounds in DMSO 7.#Dispense 1 ul/well 300 uM Ro-20174 in DMEM 10% FBS 8.#Incubate 30 min at 37C, 5% CO2, 95% humidity 9.#Dispense 1.5 ul/well HTRF reagent: cAMP-d2 in lysis buffer 10.#Dispense 1.5 ul/well HTRF reagent: anti-cAMP antibody-K in lysis buffer 11.#Incubate 30 min at room temperature 12.#Detect HTRF signal using EnVision plate reader
For `Cc1ccc(S(=O)(=O)N2CCC(C(=O)N3CCCCCCC3)CC2)cc1`, the “activity change, negative = inhibition” value was -1.88%.
As to `NC(=O)C1(Nc2ccc([N+](=O)[O-])cc2)CCCC1`, the “activity change, negative = inhibition” value was 7.87%.
Same read-out and setting: the figure for `Cc1noc(C)c1NC(=O)Nc1ccc2c(c1)C(=O)N([C@H](C)CO)C[C@H](C)[C@@H](CN(C)S(=O)(=O)c1cn(C)cn1)O2` is 8.95%.
On the same count and under the same terms, the figure for `CCOC(=O)N(Cc1ccccc1)C1CC1` is 12.5%.
With `O=C(CCCN1C(=O)/C(=C/c2cccs2)SC1=S)Nc1ccc(O)cc1`, the “activity change, negative = inhibition” value was -10.1%.
Turning to `O=C(O)c1ccc(-n2nc(-c3ccccc3)c3ccccc3c2=O)cc1`, the Potency is 44.7 µM (active).
Turning to `CNN/C(N=Cc1ccc([N+](=O)[O-])s1)=N\S(=O)(=O)c1cc(C)c(Cl)cc1SCc1ccccc1`, the “activity change, negative = inhibition” value was 7.48%.
With `C=CCSc1nsc(NC(=O)Nc2cccc(C(C)=O)c2)n1`, the Potency was 28.2 µM (active).
In the case of `CN(C(=O)c1cccc(NC(=O)Cc2ccc(NC(=O)C3CCCN(C(=O)C4CCCC4)C3)cc2)c1)C1CCC1` (centres undefined), the “activity change, negative = inhibition” value is -9.96%.
Take `COc1cccc(C(=O)Nc2nc3ccc(S(C)(=O)=O)cc3s2)c1`: the “activity change, negative = inhibition” value is 1.97%.
For the compound `COC(=O)Cc1nc2c(N)nc(N)nc2[nH]c1=O`, the “activity change, negative = inhibition” value is -0.61%.
As to `O=C(Nc1nncs1)c1cccc(S(=O)(=O)N2CCCCC2)c1`, the “activity change, negative = inhibition” value is -3.16%.
The same measure, in the same setting: the result for `COc1cc(C2c3cc4c(cc3C(O)C3COC(=O)C23)OCO4)cc(OC)c1OC` (centres undefined) reads 16.2%; that for `CCCCC(=O)NC(c1ccc(OC)c(OC)c1)c1ccc2cccnc2c1O` (centres undefined), -9.19%.
Still for that read-out and setting: the figure for `C(=N\N1CCN(c2ccccn2)CC1)/C1=C(N2CCOCC2)C(=C/c2ccccc2)/CC1` is -4.31%.
On the same count and under the same terms, the result for `CCCCN1CC(COc2ccccc2)Oc2cccc(F)c2S1(=O)=O` (centres undefined) reads -12.9%.
For the compound `COc1ccc(S(=O)(=O)N2CCc3ccccc32)cc1C(=O)Nc1cc(S(C)(=O)=O)ccc1Cl`, the “activity change, negative = inhibition” value was -27.5%.
On the same count and under the same terms, the figure for `CCc1c(Nc2ccccc2Cl)nc(N)[nH]c1=O` is 8.47%.
As to `O=C(CCC(=O)N1CCN(S(=O)(=O)c2ccc(Cl)cc2)CC1)NCc1cccc(C(F)(F)F)c1`, the Potency was 35.5 µM (active).
Regarding `CCC(=O)Oc1cccc(C(=O)Nc2ccc(-c3nnc(-c4ccco4)o3)cc2)c1`, the Potency is 28.2 µM (active).
As to `COc1ccc2oc(N)nc2c1`, the “activity change, negative = inhibition” value was 7.22%.
Regarding `O=c1c2ccccc2c(-c2ccc(F)cc2)nn1-c1ccc(C(F)(F)F)cc1`, the “activity change, negative = inhibition” value was -3.36%.
As for `COc1ccc(N2CCN(C(=O)CNC(=O)c3ccc(Br)o3)CC2)cc1`, the “activity change, negative = inhibition” value is 5.12%.
Take `CC(=O)Oc1ccc2c(c1)C(=O)c1ccccc1C2=O`: the “activity change, negative = inhibition” value is -0.802%.
Regarding `CCCCNC1(C#N)CCN(Cc2ccccc2)CC1`, the “activity change, negative = inhibition” value is -5.64%.
`C=CC(=O)Nc1ccc(Nc2ccnc(Nc3ccc(N4CCN(C)CC4)cc3)n2)cc1`: the “activity change, negative = inhibition” value was -4.93%.
Turning to `COc1ccc(-n2cnc3cc(NCc4ccco4)ccc32)cc1`, the “activity change, negative = inhibition” value is -16%.
On to `O=[N+]([O-])c1cc(Cl)cc(/C=N/NC(=S)Nc2cc(S(=O)(=O)N3CCOCC3)ccc2Cl)c1O`, for which the Potency is 50.1 µM (active).
Turning to `O=C(Nc1c[nH]c(=O)[nH]c1=O)OCc1ccccc1`, the “activity change, negative = inhibition” value is 1.53%.
Regarding `Cc1cc(C(=O)NC2CCCc3c2cnn3-c2cccc(C)c2C)c(C)o1` (centres undefined), the “activity change, negative = inhibition” value was -32.6%.
On to `CN1CCOC1c1ccc(C2OCCN2C)cc1` (centres undefined), for which the “activity change, negative = inhibition” value is -2.61%.
On the same count and under the same terms, the result for `O=C(CNC(=O)c1cc(S(=O)(=O)N2CCOCC2)ccc1N1CCCC1)Nc1ccc(F)c(F)c1` reads -2.71%.
In the case of `O=C1C(Cl)=C(Oc2ccccc2)C(=O)c2ccccc21`, the Potency is 39.8 µM (active).
As for `O=C(NCC1(N2CCCCC2)CCCCC1)c1cccc(S(=O)(=O)Nc2ccccc2Cl)c1`, the “activity change, negative = inhibition” value is -6.06%.
`O=C(Nc1nnc(S(=O)(=O)N2CCCCCC2)s1)c1cccc(Br)c1`: the Potency is 28.2 µM (active).
With `Cc1ccc(S(=O)(=O)N2CCN(C(=O)c3cc(S(=O)(=O)N4CCOCC4)ccc3F)CC2)cc1`, the “activity change, negative = inhibition” value was 6.87%.
On the same count and under the same terms, the figure for `O=C(c1cccc(F)c1)N1CCN(c2ccc([N+](=O)[O-])c(N3CCCCC3)c2)CC1` is -11.9%.
On the same count and under the same terms, the figure for `CC(=O)NCC(=O)NC1CCCc2c1cnn2-c1ccccc1F` (centres undefined) is 2.94%; for `Cc1cccc(NC(=O)CSc2nnc(-c3ccco3)o2)c1` it is 16%; for `CC(=O)c1ccc(NC(=O)C(C)OC(=O)c2ccc(NS(=O)(=O)c3ccc4[nH]c(=O)[nH]c4c3)cc2)cc1` (centres undefined) it is 3.15%.
In the case of `Cc1nn(Cc2ccc(F)cc2)c(C)c1NC(=O)c1cccnc1Cl`, the “activity change, negative = inhibition” value is -12.7%.
On the same count and under the same terms, the figure for `CCc1nc(C)cn1S(=O)(=O)c1cc([N+](=O)[O-])ccc1Cl` is 3%.
On to `O=C(CCCCCCCC(=O)N1CCCCC1)N1CCCCC1`, for which the “activity change, negative = inhibition” value was 5.76%.
Still for that read-out and setting: the result for `CC(C)[C@@H](C(=O)OCC(=O)c1ccc2c(c1)NC(=O)CO2)N1C(=O)c2ccccc2C1=O` reads -7.63%.
With `Cc1ccc(C)c(N2CCN(C(=O)CCCCCn3c(=S)[nH]c4ccc(N5CCOCC5)cc4c3=O)CC2)c1`, the Potency was 28.2 µM (active).
On to `Cc1cccc(CS(=O)(=O)c2ncc(Cl)c(C(=O)Nc3ccc(F)cc3)n2)c1`, for which the Potency is 50.1 µM (active).
On to `O=C1[C@@H]2C(c3cccnc3)=NO[C@@H]2C(=O)N1c1ccc(Cl)cc1Cl`, for which the Potency was 11.2 µM (active).
In the case of `CCCN(CC(=O)Nc1ccccc1C)C(=O)c1ccc(OCC(=O)N2CCOCC2)c(OCC)c1`, the “activity change, negative = inhibition” value was -2.96%.
Regarding `CCn1nccc1C(=O)Nc1ccc(Cl)c(Cl)c1`, the “activity change, negative = inhibition” value was -12.3%.
